# Data from article PMC4336329 (PLoS ONE, 2015).
# The whole screen tested about 310,000 compounds, of which about 14,000 (4.5%) showed an effect of 50% or more. The effect is printed as a negative number. This is one part of a sample in which strong results are shown more often than they occur.
# Target: human ether-à-go-go-related gene (hERG) potassium channel (human, UniProt Q12809)
# Experiment: primary screen, population patch clamp on CHO cells stably expressing hERG; higher = less effect of the substance
# 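Also: peak tail current of the secondary pulse compared with the same well before compound.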
# Sequence of human ether-à-go-go-related gene (hERG) potassium channel (Q12809 whole entry, looked up): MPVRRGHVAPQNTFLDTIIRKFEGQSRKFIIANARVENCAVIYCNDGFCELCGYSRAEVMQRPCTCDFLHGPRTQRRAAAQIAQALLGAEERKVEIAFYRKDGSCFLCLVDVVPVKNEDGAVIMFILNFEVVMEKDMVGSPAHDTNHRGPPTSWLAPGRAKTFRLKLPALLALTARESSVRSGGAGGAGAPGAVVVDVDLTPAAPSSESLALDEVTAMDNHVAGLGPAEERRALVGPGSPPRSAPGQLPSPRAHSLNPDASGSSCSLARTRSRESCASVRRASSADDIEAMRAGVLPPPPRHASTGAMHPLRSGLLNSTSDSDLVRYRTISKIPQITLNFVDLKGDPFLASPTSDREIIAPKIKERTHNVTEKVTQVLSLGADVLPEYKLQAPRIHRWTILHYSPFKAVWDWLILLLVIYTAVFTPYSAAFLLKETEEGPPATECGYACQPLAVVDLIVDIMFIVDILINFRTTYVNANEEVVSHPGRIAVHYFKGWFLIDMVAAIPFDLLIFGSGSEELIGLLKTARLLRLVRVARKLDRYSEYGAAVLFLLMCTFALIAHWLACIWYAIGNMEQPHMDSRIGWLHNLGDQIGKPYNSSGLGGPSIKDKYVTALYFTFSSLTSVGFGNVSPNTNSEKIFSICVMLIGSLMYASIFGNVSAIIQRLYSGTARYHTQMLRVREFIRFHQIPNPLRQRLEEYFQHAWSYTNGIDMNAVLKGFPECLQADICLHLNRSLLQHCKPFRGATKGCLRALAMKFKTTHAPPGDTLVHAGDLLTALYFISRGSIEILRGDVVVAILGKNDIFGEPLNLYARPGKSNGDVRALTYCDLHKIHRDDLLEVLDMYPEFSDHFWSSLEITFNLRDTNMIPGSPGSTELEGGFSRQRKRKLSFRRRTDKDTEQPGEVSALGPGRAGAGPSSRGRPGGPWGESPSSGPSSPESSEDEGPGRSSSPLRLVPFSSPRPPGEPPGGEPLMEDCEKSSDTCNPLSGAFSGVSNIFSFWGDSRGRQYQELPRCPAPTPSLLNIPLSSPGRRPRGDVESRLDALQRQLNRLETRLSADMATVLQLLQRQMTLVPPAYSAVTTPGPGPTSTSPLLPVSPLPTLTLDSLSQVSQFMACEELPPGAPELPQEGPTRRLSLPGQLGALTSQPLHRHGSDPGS
row,Compound,"hERG current change (%, negative = inhibition) at 10uM"
1,O=C(NCc1cccs1)C1CCC(CNS(=O)(=O)c2ccccc2)CC1 (centres unmarked),-2.7%
2,COc1ccc(CNCCC(c2ccc(OC(C)C)cc2)c2ccccc2OC)cc1 (centres unmarked),-66.1%
3,CC(C)NCC(O)COc1ccc(Br)cc1.Cl (centres unmarked),-30.3%
4,Cc1ccccc1-n1c(Cn2c(=O)sc3ccccc32)nnc1SCC(=O)NCC1CCCO1 (centres unmarked),-2.85%
5,Fc1ccccc1CSc1nnc(-c2cnccn2)n1Cc1ccco1,-11.2%
6,CCCN(CC(=O)Nc1ccccc1C)C(=O)c1ccc(N2CCCCC2)c([N+](=O)[O-])c1,-43.7%
7,CCCn1nnnc1NCc1ccc(N(C)C)cc1,1.95%
8,CN(CC(=O)Nc1ccc(Cl)c(C(F)(F)F)c1)Cc1cc(=O)n2ccsc2n1,-82.8%
9,COc1ccccc1N1CCN(CCC(=O)Nc2cccc(Cl)c2)CC1.Cl,-62.8%
10,COC(=O)Cn1cnc2scc(-c3ccc(C)cc3)c2c1=O,7.31%
11,CCO[C@@H]1OC(C(=O)O)=C[C@H](c2cn(C(C)=O)c3ccccc23)[C@H]1CCCO,13.7%
12,CCc1ccc(CN(C(=O)COc2c(C)cccc2C)C2CCS(=O)(=O)C2)cc1 (centres unmarked),-12.2%
13,CC(C(=O)N(C)CC(=O)Nc1ccccc1C(F)(F)F)N1C(=O)c2ccccc2C1=O (centres unmarked),-10.7%
14,COc1ccc(OC)c(S(=O)(=O)Nc2cc3c(cc2N2CCCC2)n(C)c(=O)c(=O)n3C)c1,-50.7%
15,Cc1ccc2nc(SCC(=O)N3CCN(C(=O)c4ccco4)CC3)[nH]c2c1,-35.3%
16,O=c1[nH]c2ccc(Cl)cc2c(O)c1Cc1ccccc1,12.6%
17,COc1ccc(CNCc2cc3c(cc2[N+](=O)[O-])OCO3)cc1.O=C(O)C(=O)O,-40.8%
18,O=C(C1CCCN1C(=O)c1cccs1)N1CCN(Cc2ccc3c(c2)OCO3)CC1 (centres unmarked),-6.29%
19,CCC(=O)N1CCc2cc(S(=O)(=O)CCC(=O)NCc3cccc(OC)c3)ccc21,13.8%
20,O=C(NCc1cccnc1)c1cc(Sc2ccccc2Cl)nc2ccccc12,-5.45%
21,Cc1noc(C)c1COc1ccccc1C(=O)NC(C)c1ccc(Cl)cc1 (centres unmarked),-55.8%
22,Cc1nnc2ccc(-c3cccc(NC(=O)c4ccco4)c3)nn12,-5.08%

row,Compound,"hERG current change (%, negative = inhibition) at 10uM"
1,O=C(c1ccc(CN2CCOCC2)cc1)N1CCN(Cc2ccccc2)CC1,15.4%
2,CCN(CCNC(=O)C1CCCN(Cc2nc(-c3ccc(OC)cc3)oc2C)C1)c1ccccc1 (centres unmarked),-28.1%
3,O=C(CCCN1C(=O)/C(=C/c2ccccc2)SC1=S)Nc1cccc(O)c1,2.17%
4,CCO[C@H]1OC(C(=O)O)=C[C@@H](c2cn(C(C)=O)c3ccccc23)[C@@H]1CCCO,18.2%
5,Cc1cc(=O)n(C)c(=O)n1CCCCOc1cccc([N+](=O)[O-])c1,-14.5%
6,CCOc1ccc2nc(N(CCN(CC)CC)C(=O)c3cccc([N+](=O)[O-])c3)sc2c1.Cl,-59.5%
7,CCOCCCn1c(SCC(=O)Nc2cc(OC)ccc2OC)nc2ccccc2c1=O,-55.7%
8,Cc1sc2nc(CN3CCOCC3)nc(N3CCN(S(=O)(=O)c4ccccc4)CC3)c2c1C,-41.6%
9,CCOC(=O)/C(C#N)=N/Nc1c(S(=O)(=O)Cc2ccco2)csc1C(=O)OC,11.4%
10,O=C(O)C1=C[C@H](c2ccc(F)cc2)C[C@H](OCc2ccc(CO)cc2)O1,4.49%
11,Cc1ccsc1C(=O)C1CCCN(Cc2cc3ccccc3o2)C1 (centres unmarked),-23.7%
12,Cn1c(C(=O)N2CCN(c3nc4ccccc4s3)CC2)cc2sccc21,-8.35%
13,O=C(COC(=O)c1cc[n+]([O-])cc1)Nc1ccc(Cl)cc1C(F)(F)F,24.9%
14,COC(=O)N/N=C(\C)c1ccc(C)c([N+](=O)[O-])c1,-0.21%
15,O=C(O)c1cccc(N2C(=O)c3cccc(Oc4ccc(Cl)cc4)c3C2=O)c1,16.2%
16,COc1ccc(C(=O)NCCc2nnc3ccc(SCC(=O)NCCc4ccc(OC)c(OC)c4)nn23)cc1,0.371%
17,c1ccc(-c2csc(N3CCN(c4ccccn4)CC3)n2)cc1,-1.09%
18,Cc1cc(C)n2nc(SCc3ccc(F)cc3Cl)nc2n1,-4.5%
19,O=C(C(=O)N1CCCC1)c1c[nH]c2ccccc12,7.14%
20,O=C(Nc1ccc(F)cc1)C1CCN(S(=O)(=O)c2cccs2)CC1,-24.4%
21,CCC(=O)Nc1ncc2c(n1)CC(c1ccco1)CC2=O (centres unmarked),7.92%
22,O=C(NCCCN1CCOCC1)c1ccc(CSCc2cccc(Cl)c2)o1,-64.4%
